TRPV1 PAM = human TRPV1 potentiation; Q8NER1; TRPV1-expressing cells, Fluo-8 calcium influx, capsaicin EC20 potentiation; potentiation, % at 8.33 µM; actives 0.02% (n = 320,000); in the data active = potentiation above about 80%; inconclusive = between about 30% and that limit
Target sequence (Q8NER1 whole entry, looked up): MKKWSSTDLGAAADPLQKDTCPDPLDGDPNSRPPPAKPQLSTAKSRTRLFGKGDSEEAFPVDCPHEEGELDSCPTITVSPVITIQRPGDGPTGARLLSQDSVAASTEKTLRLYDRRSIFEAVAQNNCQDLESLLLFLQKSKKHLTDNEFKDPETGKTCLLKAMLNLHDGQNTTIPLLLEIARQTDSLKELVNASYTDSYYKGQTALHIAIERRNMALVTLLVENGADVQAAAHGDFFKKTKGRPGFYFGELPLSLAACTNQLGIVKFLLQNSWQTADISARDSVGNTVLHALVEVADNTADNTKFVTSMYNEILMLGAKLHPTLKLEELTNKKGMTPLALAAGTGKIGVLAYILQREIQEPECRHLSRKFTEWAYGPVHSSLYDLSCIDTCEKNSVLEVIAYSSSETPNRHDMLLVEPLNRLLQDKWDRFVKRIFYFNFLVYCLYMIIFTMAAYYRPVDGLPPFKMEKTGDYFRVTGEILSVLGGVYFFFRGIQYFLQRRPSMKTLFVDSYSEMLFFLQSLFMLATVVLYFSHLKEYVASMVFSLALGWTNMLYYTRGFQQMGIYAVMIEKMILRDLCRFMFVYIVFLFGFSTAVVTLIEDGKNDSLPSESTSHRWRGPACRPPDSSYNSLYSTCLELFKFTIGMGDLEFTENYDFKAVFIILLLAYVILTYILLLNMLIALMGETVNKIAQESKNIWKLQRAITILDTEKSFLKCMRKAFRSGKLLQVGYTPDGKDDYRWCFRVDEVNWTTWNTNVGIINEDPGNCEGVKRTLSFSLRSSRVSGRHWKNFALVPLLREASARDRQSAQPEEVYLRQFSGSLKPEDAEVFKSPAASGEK
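Fluo-8 calcium influx in TRPV1-expressing cells, kinetic read (ex 480/em 520 nm). Compound added and read 3 min for agonist activity, followed by capsaicin at EC20 final and 2 min further read for enhancement.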
KCNH2 3.1 inh = inhibitors of human KCNH2 3.1 potassium channel isoform | U2OS KCNH2 3.1, thallium flux FluxOr; stronger effect = lower value | activity change, % (tested at about 1.8 µM) | actives 0.95% (n = 340,000) | AID 720553;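 active = maximum activity change below -70%; inconclusive = maximum activity change from -70% to -50%; inactive = maximum activity change above -50%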;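 note: thallium influx rate constant from kinetic fluorescence after stimulation buffer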
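Measured as rate of thallium-driven FluxOr signal in transduced U2OS cells carrying the 3.1 channel, read kinetically for 2 min upon stimulation; values are rate constants scaled to DMSO control wells.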
TRPV1 agonist = human TRPV1 agonism; TRPV1-expressing cells, Fluo-8 calcium influx, agonist mode; activation, % at 8.33 µM; actives 0.19% (n = 320,000); in the data active = activation above about 80%; inconclusive = between about 30% and that limit
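Fluo-8 calcium influx in TRPV1-expressing cells, kinetic read (ex 480/em 520 nm). Compound added and read 3 min for agonist activity, followed by capsaicin at EC20 final and 2 min further read for enhancement.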
hERG WT inh = blocks the wildtype human KCNH2 potassium channel. U2OS, BacMam KCNH2, thallium flux FluxOr; stronger effect = lower value. activity change, % at 1.84 µM. actives 0.37% (n = 340,000). AID 720551;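 active = maximum activity change below -70%; inconclusive = maximum activity change between -70% and -50%; inactive = maximum activity change above -50%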
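U2OS cells were transduced with wild-type KCNH2 virus (2.03 x 10^8 / mL) for 4 h at room temperature, then cultured overnight at 37 C. Thallium flux was read with FluxOr dye. Rate constants were normalized to DMSO controls.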
Numbers stand for hits; - = inactive; ? = inconclusive; . = no result given; + = active, no number. An excerpt weighted towards active compounds, which were near 1.2% of everything screened.

SMILES	TRPV1 PAM	KCNH2 3.1 inh	TRPV1 agonist	hERG WT inh
COc1ccc(C(=O)NC(=S)NNC(=O)c2ccccc2O)cc1	-	-83	-	-
Cc1ccc(Oc2ncnc(N)c2[N+](=O)[O-])cc1C	-	-	-	-
O=C(CCN1CCCCC1)c1cccc(Cl)c1	.	-	.	-
COc1cc(Cl)c(CN2CCC(CO)(CCOc3ccccc3)CC2)cc1OC	-	-94	-	-74
CCOC(=O)c1c(CN2CCNCC2)nc2ccc(Cl)cc2c1-c1ccccc1	.	-	.	-
COc1ccc2c(C)cc(=O)[nH]c2c1	-	-95	-	-
COc1ccc(OC)c(CN2CCN(CC(=O)Nc3ccccc3C(=O)NC3CC3)CC2)c1	-	-70.1	-	-78.8
CN1CCN(c2ccccc2NC(=O)c2ccc(N3CCCC3)c([N+](=O)[O-])c2)CC1	-	-	-	-
CCCCCCSc1ccc(-c2nc3ccc(C)cn3c2NCc2ccccc2)cc1OC	-	-91.4	?	-
O=C(N/N=C/c1ccc(Br)s1)c1ccccn1	-	-	87	-
O=C(CCCn1cncn1)N1CCCC(N2CCN(c3ccc(F)cc3)CC2)C1 (stereo unspecified)	-	-	-	-
Cc1cc(N)n(-c2ccc([N+](=O)[O-])cc2)n1	-	-	-	-
CCC(=O)N1CCN(c2ccc(NC(=S)NC(=O)c3ccc(OC)c([N+](=O)[O-])c3)cc2)CC1	-	-91	-	-
COc1ccc(S(=O)(=O)N2CCOC2CNC(=O)C(=O)NCc2ccccn2)cc1OC (stereo unspecified)	.	-	.	-
O=C(NCc1ccccc1CN1CCCC1)C1CCN(C(=O)c2ccc(Cl)cc2)CC1	.	-	.	-
CCn1cc(/C=N/N=C2\CCC3C4CCc5cc(O)ccc5C4CC[C@]23C)c(C)n1 (stereo partly specified)	-	-	-	-
CCOC(=O)N1CCC(NC(=O)c2cc3sccc3n2CC)CC1	-	-	-	-
Cc1c(C(=O)N(C)C)sc2c1c(=O)n(-c1ccc(Cl)c(Cl)c1)c(=O)n2CC(=O)Nc1ccc(Br)cc1F	-	.	-	.
C[C@@H]1CN([C@@H](C)CO)C(=O)CCCn2nncc2CO[C@@H]1CN(C)C(=O)c1ccncc1	.	-	.	-
CCOC(=O)CC(=O)CSCC(=O)Nc1ccc(C)cc1	-	-75	-	-
COc1ccc(-n2c(COc3ccc(C)cc3)nnc2SCc2ccc(C#N)cc2)cc1	-	-	?	-
CN1c2ccccc2C(O)=C(C(=S)Nc2ccc(F)c(Cl)c2)S1(=O)=O	-	-	-	-255
Cc1c2cc(O)c(=O)cc-2oc2cc(O)c(O)cc12	-	-	-	-
O=C(CSc1nnc(COc2ccc(Cl)cc2)o1)N(c1ccccc1)C1CCS(=O)(=O)C1 (stereo unspecified)	.	-	.	-
OC1(c2cccc(C(F)(F)F)c2)CCN(Cc2nc(-c3cnccn3)no2)CC1	-	-	-	-
SMILES	TRPV1 PAM	KCNH2 3.1 inh	TRPV1 agonist	hERG WT inh
O=C(COC(=O)C1CSC2(c3ccc(F)cc3)CCC(=O)N12)NC(=O)NC1CCCC1 (stereo unspecified)	-	-	-	-
COc1ccc(C(=O)NC(=S)NNC(=O)c2ccccc2C)cc1	.	-	.	-
Cc1ccc(-n2ncc3c2CCCC3NC(=O)c2csnn2)cc1C (stereo unspecified)	-	-	?	-89.3
N#C/C(=C\c1ccc(C#N)cc1)C(=O)c1ccccc1	?	-	-	-
CC(=O)c1ccc(S(=O)(=O)N2CCN(c3ccnc4cc(Cl)ccc34)CC2)cc1	.	-98	.	-123
O=C(Nc1cccnc1)c1ccc(COc2cc(Cl)ccc2Cl)o1	-	-	?	-104
COc1ccc(C(=O)C2CCCN(Cc3c(F)ccc(F)c3F)C2)c(OC)c1 (stereo unspecified)	-	-	-	-
O=C(CCc1nnc(CCCc2ccccc2)o1)NCCc1ccccc1	-	-	-	-
Cc1ccc(-c2csc(NC(=O)c3cc([N+](=O)[O-])ccc3N3CCOCC3)n2)cc1	-	-	-	-108.1
O=C(C(Cc1ccccc1)NS(=O)(=O)c1cccc2cccnc12)N1CCc2ccccc21 (stereo unspecified)	-	-	-	-
CC(C)(C)c1ccc(/C=N/NC(=O)c2ccccn2)cc1	-	-	83	-
O=C(O)Cn1c(CC(=O)N2CCCC2)nc2ccccc21	-	-169.1	-	-
Cc1ccc(-c2noc(CCC(=O)Nc3cccc(C(=O)NC4CC4)c3)n2)cc1	.	-	.	-
COc1ccccc1/C=C(/C(=O)OCC(=O)Nc1cc(C)ccc1C)c1ccccc1	-	-	-	+
Cn1cc(S(=O)(=O)N2CCCC2)cc1C(=O)NCc1ccccc1Cl	-	-	-	-
CC(=O)c1cccc(S(=O)(=O)NCCC(=O)Nc2ccc(S(N)(=O)=O)cc2)c1	-	-	-	-
COc1cc2c(cc1OC)[C@@H](NC(=O)Cc1ccc(F)cc1)[C@H](OCc1ccccc1)C2	.	-131.4	.	-
O=C(CCc1nnc(CCCc2ccccc2)o1)NCC(F)(F)F	?	-181.6	-	-240.3
OCCC1CN(Cc2cccn2-c2ncccn2)CCN1Cc1ccc(F)cc1 (stereo unspecified)	-	-	-	-
O=[N+]([O-])c1ccc(COc2ccc(Br)cc2CN2CCOCC2)cc1	-	-90.1	-	-
Cn1nnnc1SC(C(=O)Nc1ccc(F)cc1)c1ccccc1 (stereo unspecified)	-	-	-	-
O=C(CCl)N(O)c1ccc(C=Cc2ccccc2)cc1	.	.	.	-
Cc1ccccc1C(=O)Nc1c(C(=O)N(CCN(C)C)Cc2ccco2)oc2ccccc12	-	-84	-	-92
COC(C(=O)NNS(=O)(=O)c1ccccc1[N+](=O)[O-])c1ccccc1 (stereo unspecified)	-	-	-	-96
O=C(Cc1cccs1)Nc1cccc(C(=O)Nc2ccco2)c1	-	-70.1	-	-
SMILES	TRPV1 PAM	KCNH2 3.1 inh	TRPV1 agonist	hERG WT inh
CCOc1ccc(S(=O)(=O)Nc2ncn[nH]2)cc1	-	-	-	-
COc1ccc(OC)c(NC(=O)CN2CCC(NC(=O)c3ccccc3C)CC2)c1	-	-	-	-
COc1ccc(CNC(=O)C2(CC3CC(c4ccccc4)=NO3)CCN(C(=O)Cc3ccc(F)cc3)CC2)cc1 (stereo unspecified)	.	-72.0	.	-
COc1ccc(NC2CCCN(C(=O)CSc3ccccc3)C2)cc1 (stereo unspecified)	-	-	?	-
COc1ccc(CN2CCc3c([nH]c4ccccc34)C2)cc1Br	-	-	-	-
O=C(Nc1ccc(F)cc1F)c1ccco1	-	-77	-	-
CC(Nc1ccc(Br)cn1)c1cc(Cl)ccc1O (stereo unspecified)	-	-72	-	-
CC(CCN1CCC(n2nccc2NC(=O)c2ccccc2Cl)CC1)c1ccccc1 (stereo unspecified)	-	-99	-	?
Cc1cc(N2CCN(S(=O)(=O)c3ccc(Cl)cc3)CC2)c2ccccc2n1	-	-95.1	-	?
O=C(NCc1cccnc1)C1CCC(c2ccc(Cl)cc2)CC1 (stereo unspecified)	-	-	115	-
O=S(=O)(Nc1ncn[nH]1)c1ccc(Cl)cc1	-	-85	-	-
COc1ccc(C(=O)Nc2ccc(N3CCCC3)cc2)cc1	-	-	?	-

Compound activity from PubChem BioAssay.
